These results are taken from PubChem BioAssay (EPA / NIEHS).

Records with an inconclusive call do not appear. The source made the active and inactive calls. Rule for the calls: active = hit-call score of the fitted dose curve at least 0.9, where 1 is the maximum; inconclusive = response in the unintended direction; inactive = score below 0.9.

For the test, the target named is Nuclear receptor subfamily 4 group A member 2 (Homo sapiens) (UniProt P43354). Description: ATG_NURR1_TRANS: Attagene TRANS-FACTORIAL HepG2 Assay for human Nuclear Receptor Related Protein 1 (NURR1) (AID 2282985). Conditions: HepG2 Attagene TRANS reporter, mRNA readout. The protocol: ATG_TRANS is a cell-based, multiplexed-readout assay that uses HepG2, a human liver cell line, with measurements taken at 24 hours after chemical dosing in a 24-well plate.ATG_NURR1_TRANS is one of 30 assay component(s) measured or calculated from the ATG_TRANS assay. It is designed to make measurements of mRNA induction, a form of inducible reporter, as detected with fluorescence intensity signals by Reverse transcription polymerase chain reaction (RT-PCR) and Capillary electrophoresis technology.Data from the assay component ATG_NURR1_TRANS was analyzed into 1 assay endpoint. This assay endpoint, ATG_NURR1_TRANS, was analyzed in the positive analysis fitting direction relative to DMSO as the negative control and baseline of activity. Using a type of inducible reporter, measures of mRNA for gain-of-signal activity can be used to understand the reporter gene at the transcription factor-level as they relate to the gene NR4A2. Furthermore, this assay endpoint can be referred to as a primary readout, because this assay has produced multiple assay endpoints where this one serves a reporter gene function. To generalize the intended target to other relatable targets, this assay endpoint is annotated to the nuclear receptor intended target family, where the subfamily is orphan.
Nuclear receptor subfamily 4 group A member 2 (Homo sapiens), sequence (P43354 whole entry, looked up): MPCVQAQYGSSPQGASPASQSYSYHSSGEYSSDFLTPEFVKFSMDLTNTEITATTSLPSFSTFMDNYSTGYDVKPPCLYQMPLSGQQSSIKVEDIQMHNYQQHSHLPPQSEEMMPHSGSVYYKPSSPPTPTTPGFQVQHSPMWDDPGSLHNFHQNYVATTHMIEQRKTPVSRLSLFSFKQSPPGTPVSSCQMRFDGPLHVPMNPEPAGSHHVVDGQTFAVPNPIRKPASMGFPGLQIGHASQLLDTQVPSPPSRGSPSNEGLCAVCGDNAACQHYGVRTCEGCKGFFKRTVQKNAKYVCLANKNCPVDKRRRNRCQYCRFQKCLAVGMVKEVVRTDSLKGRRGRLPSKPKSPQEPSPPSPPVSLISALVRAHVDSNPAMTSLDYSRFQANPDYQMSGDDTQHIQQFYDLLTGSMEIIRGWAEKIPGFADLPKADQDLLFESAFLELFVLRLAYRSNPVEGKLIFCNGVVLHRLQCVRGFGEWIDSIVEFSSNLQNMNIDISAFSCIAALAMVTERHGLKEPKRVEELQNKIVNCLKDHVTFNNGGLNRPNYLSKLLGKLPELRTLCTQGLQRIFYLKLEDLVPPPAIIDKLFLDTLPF
Human liver HepG2 cells are transiently transfected with multiple reporter transcription units (MRTUs) in 6-well plates using FuGene 6 reagent (Roche; 3 ml FuGene/1 mg DNA). The MRTU constructs are regulated by a cis-regulating element (promoter). […] A major difference between the CIS and TRANS system is that in CIS activities of endogenous TFs are measured, whereas the TRANS assay evaluates changes in activities of exogenous, chimeric NR-Gal4 proteins. […] At the end of 24 hour incubation, total RNA was isolated using TriZol reagent (Invitrogen). The isolated RNA is then reverse-transcribed using oligo(dT) primer and Mo-MLV reverse transcriptase (Invitrogen) with DNAse I (Ambion) treatment for 30 min. The one-tenth of the produced cDNA was amplified by PCR using Taq DNA polymerase (Invitrogen) and two reporter sequence-specific primers. The PCR products were fluorescently labeled by primer extension with 6-arboxyfluorescein (6-FAM) 5'-labeled reporter sequence-specific primer (2 min at 95 C, 20 s at 68 C and 10 min at 72 C) and these products were digested with 5U of HpaI (New England Biolabs) for 2h at 37 C. The fragments were purified using Qiaquick PCR columns (Qiagen), analyzed on an ABI 3130xL genetic analyzer (Applied Biosystems) with peak positions identified by using a set of X-rhodamine (ROX)-labeled MapMarker1000 molecular weight standards (BioVentures). The raw capillary electrophoresis data was processed using Attagraph software (Attagene).
For `CC1C(C)(C)C2=C(C(=O)CCC2)C1(C)C` (stereo not given), the compound was called inactive.

Turning to `CC(C)(c1ccccc1)c1ccc(Nc2ccc(C(C)(C)c3ccccc3)cc2)cc1`, the result was inactive.

As to `CC1OC(=O)C(C)OC1=O` (stereo not given), the compound was classed as inactive.

Regarding `CCCCCCCOC(=O)c1ccc(O)cc1`, the call was inactive.

`C=C(C)OC(C)=O`: the outcome was inactive.

As to `CCCCCCCCCCCCc1ccc(O)cc1`, the call was inactive.

As to `COc1ccc(C(=O)/C(Br)=C\C(=O)O)cc1`, the outcome was inactive.

Regarding `N#CC1(N)CCCCC1`, the outcome was inactive.

As to `Cc1cccc(C(C)(C)C)c1O`, the compound was called inactive.

`Nc1ccnc(=O)[nH]1`: the result was inactive.

Turning to `COC(=O)c1ccc(C(=O)OC)c(C(=O)OC)c1`, the outcome was inactive.

`c1ccc(-c2nc3ccccc3[nH]2)cc1`: the compound was called inactive.

On to `CC(C)COC(=O)CC(C(=O)OCC(C)C)S(=O)(=O)O` (stereo not given), for which the compound was called inactive.

With `O=C(OCCc1ccccc1)c1ccccc1`, the call was inactive.

With `CC(c1cc(C(C)(C)C)cc(C(C)(C)C)c1O)c1cc(C(C)(C)C)cc(C(C)(C)C)c1O`, the result was inactive.

In the case of `CCOC(=O)C1=NN(c2ccc(Cl)cc2Cl)C(C)(C(=O)OCC)C1` (stereo not given), the AC50 – broadly, the concentration giving half of the maximal activity seen – was 168 µM (active).

On to `COC(OC)(C(=O)c1ccccc1)c1ccccc1`, for which the result was inactive.

For `C[N+](C)(C)CCCNS(=O)(=O)C(F)(F)C(F)(F)C(F)(F)C(F)(F)C(F)(F)C(F)(F)C(F)(F)C(F)(F)F`, the outcome was inactive.

As to `CCCCOC(=O)CCC(C)=O`, the call was inactive.

Regarding `Nc1nc(N)nc(-c2ccccc2)n1`, the compound was called inactive.

With `C=C(C)C1CC=C(C)CC1` (stereo not given), the call was inactive.

On to `CC=C(C)C=CC=C(C)C`, for which the compound was called inactive.

Regarding `C=Cc1ccc(OC(C)=O)cc1`, the outcome was inactive.

As for `CC(=O)OC1CCCCC1C(C)(C)C` (stereo not given), the compound was called inactive.

`O=C(O)c1cc(O)c2ccccc2c1O`: the AC50 was 1.1 µM (active).

For the compound `C1CCSC1`, the call was inactive.

Consider `CCc1cccc(C)c1N(C(=O)CS(=O)(=O)O)C(C)COC` (stereo not given), for which the outcome was inactive.

For `CO[Si](CCCS)(OC)OC`, the result was inactive.

`C=C[Si](OCCOC)(OCCOC)OCCOC`: the compound was classed as inactive.

As to `CC(C)(O)Cc1ccccc1`, the outcome was inactive.

Consider `CCN1CN(CC)CN(CC)C1`, for which the compound was called inactive.

For `CC(C)CCCCCOC(=O)CS`, the result was inactive.

For the compound `C=CC(=O)NC(C)(C)C`, the outcome was inactive.

As for `CCN(CC)c1cccc(C)c1`, the compound was called inactive.

As for `CC(=O)/C=C/C1C(C)=CCCC1(C)C` (stereo not given), the compound was classed as inactive.

In the case of `C=CCCCCCCCCC=O`, the compound was classed as inactive.

Turning to `Cc1c(C(=O)c2c[nH]n(C)c2=O)ccc(S(C)(=O)=O)c1C1=NOCC1`, the call was inactive.

On to `CCOC(=O)OC(=O)OCC`, for which the outcome was inactive.

For `CCCCCCO`, the compound was classed as inactive.

`O=C(C=Cc1ccccc1)OCCc1ccccc1`: the compound was classed as inactive.
